Reference: PubChem BioAssay (NCI)
Where “and” joins values, the source holds several entries; their conditions need not be identical. Equal values may be shown once. Compounds without any hit were thinned out: in the full panel of roughly 79,000, 15% have a hit. Some compounds were tested as several samples or in several runs, with calls that do not always agree. Calls of active or inactive are those of the source. Rule as the data show it: active = growth inhibition above about 70%; inactive = the rest.

Legend:
[1] = NCI Yeast Anticancer Drug Screen. Data for the rad50 strain (AID 155);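 also: 0% = growth of vehicle-only cultures of the same strain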; settings: S. cerevisiae rad50 strain growth inhibition, stronger effect = higher value
How it was run: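 DNA repair mutant yeast, compound exposure, growth read-out; inhibition is taken relative to vehicle.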

[2] = NCI Yeast Anticancer Drug Screen. Data for the mec2-1 strain (AID 157); settings: S. cerevisiae mec2-1 strain, stronger effect = higher value
How it was run: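 Readout is yeast growth inhibition, normalised to vehicle-treated controls, in the mec2-1 strain exposed to compound.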

[3] = NCI Yeast Anticancer Drug Screen. Data for the sgs1 mgt1 strain (AID 161);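 also: 0% = growth of cultures given vehicle only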; settings: S. cerevisiae sgs1 mgt1 strain, stronger effect = higher value
How it was run: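 Compounds are added to genetically altered yeast, and growth is compared with cultures given vehicle alone to give percent inhibition.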

[4] = NCI Yeast Anticancer Drug Screen. Data for the cln2 rad14 strain (AID 165);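 also: 0% = growth equal to vehicle treated cultures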; settings: S. cerevisiae cln2 rad14 strain, stronger effect = higher value
How it was run: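 Relative to vehicle controls, growth inhibition of compound-treated cln2 rad14 yeast was recorded.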

[5] = NCI Yeast Anticancer Drug Screen. Data for the bub3 strain (AID 167); settings: S. cerevisiae bub3 mutant strain, stronger effect = higher value
How it was run: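 In this screen, a yeast mutant lacking normal mitotic checkpoint function is challenged with compound. Relative growth versus vehicle gives the inhibition value.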

[6] = NCI Yeast Anticancer Drug Screen. Data for the mlh1 rad18 strain (AID 175); settings: S. cerevisiae mlh1 rad18 strain growth inhibition, stronger effect = higher value
How it was run: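 Test agents were incubated with a yeast strain of defined genotype (DNA damage repair defect). Inhibition of growth was derived by comparison with vehicle-exposed cultures.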

[7] = at 5.0 µM (retest, dose inferred, filed as 0.5)
[8] = at 50.0 µM (retest, dose inferred, filed as 5.0)

Row | SMILES | growth inhibition [1, 7] | growth inhibition [1, 8] | growth inhibition ([1]; at 50.0 µM) | growth inhibition [2, 7] | growth inhibition [2, 8] | growth inhibition ([2]; at 50.0 µM) | growth inhibition [3, 7] | growth inhibition [3, 8] | growth inhibition ([3]; at 50.0 µM) | growth inhibition [4, 7] | growth inhibition [4, 8] | growth inhibition ([4]; at 50.0 µM) | growth inhibition [5, 7] | growth inhibition [5, 8] | growth inhibition ([5]; at 50.0 µM) | growth inhibition [6, 7] | growth inhibition [6, 8] | growth inhibition ([6]; at 50.0 µM)
1 | O=C1CSC(=S)N1c1ccc(Cl)c(C(F)(F)F)c1 | -1% (inactive) | 36% (inactive) | 97.5% (active) | 0% (inactive) | 11% (inactive) | 97.7% (active) | 6% (inactive) | 97% (active) | 98.9% (active) | -4% (inactive) | -10% (inactive) | 58.4% (inactive) | -6% (inactive) | 56% (inactive) | 98.5% (active) | 11% (inactive) | 95% (active) | 98.3% (active)
2 | O=C1C=CC(=O)C(C2OC(=O)C(Br)=C2Br)=C1 (stereo not given) | -14% (inactive) | 18% (inactive) | 6.95% (inactive) | -21% (inactive) | -17% (inactive) | 5.5% (inactive) | -18% (inactive) | -1% (inactive) | -3.45% (inactive) | -10% (inactive) | -10% (inactive) | -17.7% (inactive) | -9% (inactive) | 7% (inactive) | 13.6% (inactive) | -25% (inactive) | 46% (inactive) | 12.4% (inactive)
3 | COc1ccc2cc(C(C)=O)c3ccccc3c2c1 | 11% (inactive) | 93% (active) | 94.2% (active) | -34% (inactive) | 95% (active) | 86.5% (active) | 1% (inactive) | 88% (active) | 96.2% (active) | -2% (inactive) | 77% (active) | -8.2% (inactive) | -68% (inactive) | 94% (active) | 2.7% (inactive) | 2% (inactive) | 95% (active) | 97% (active)
4 | O=C1c2cccc(O)c2C(=O)c2c(O)cccc21 | 67% (inactive) | 73% (active) | 55% (inactive) and 74.8% (active) | 28% (inactive) | 36% (inactive) | 38.1% (inactive) and 42.8% (inactive) | 21% (inactive) | 50% (inactive) | 41.6% (inactive) and 45.6% (inactive) | 18% (inactive) | 25% (inactive) | 44.1% (inactive) and -10.8% (inactive) | 24% (inactive) | 62% (inactive) | 42.6% (inactive) and 39.5% (inactive) | 42% (inactive) | 66% (inactive) | 50.4% (inactive) and 66.1% (inactive)
5 | O=C1/C(=C/c2ccc(Cl)cc2)Sc2scc(-c3cccc([N+](=O)[O-])c3)[n+]21 | 26% (inactive) | 99% (active) | 89.5% (active) | 36% (inactive) | 100% (active) | 90.4% (active) | 84% (active) | 99% (active) | 91.9% (active) | 44% (inactive) | 98% (active) | 90.5% (active) |  |  |  | 35% (inactive) | 100% (active) | 91.8% (active)
6 | CSc1ncnc2c1ncn2C1OC(CO)C(O)C1O (stereo not given) | 2% (inactive) | 9% (inactive) | 8.95% (inactive) and 3.25% (inactive) | -10% (inactive) | -1% (inactive) | 14.7% (inactive) and 17.6% (inactive) |  |  |  | -1% (inactive) | -3% (inactive) | 38.9% (inactive) and -38.6% (inactive) | -3% (inactive) | -7% (inactive) | 0.05% (inactive) and 13.2% (inactive) | 14% (inactive) | 0% (inactive) | -10.1% (inactive) and 1.6% (inactive)
7 | O=C(O)c1c2ccccc2nc2[nH]c(=O)[nH]c(=O)c12 | -1% (inactive) | -3% (inactive) | 3.3% (inactive) and 23.4% (inactive) | -2% (inactive) | -2% (inactive) | -5.05% (inactive) and 33.4% (inactive) | -6% (inactive) | -3% (inactive) | -4.45% (inactive) and 24.3% (inactive) | 0% (inactive) | 6% (inactive) | 62.9% (inactive) and -0.85% (inactive) |  |  |  | 0% (inactive) | -4% (inactive) | -1.9% (inactive) and 15.7% (inactive)
8 | O=[N+]([O-])c1c(Br)cc(Br)c2c1Nc1c(ccc(Cl)c1Cl)S2 | 14% (inactive) | 94% (active) | 96.5% (active) | 26% (inactive) | 95% (active) | 96.7% (active) | 13% (inactive) | 95% (active) | 96.4% (active) | 20% (inactive) | 93% (active) | 94.2% (active) | 28% (inactive) | 95% (active) | 94.8% (active) | 39% (inactive) | 95% (active) | 95.3% (active)
